# Source: PubChem (The Scripps Research Institute Molecular Screening Center)
# An excerpt weighted towards active compounds, which were near 3.5% of everything screened.
# TEAD-YAP inh – TEAD-YAP interaction inhibition, primary screen, TEAD-YAP interaction inhibitor project, luminescence, HEK-TIYL cells. TEAD-Gal4/YAP UAS-luciferase luminescence. inhibition, % at 9.12 µM. 1.4% of 640,000 active. AID 1259422, 2018; in the data active = inhibition above about 32%;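 also: 0% = median of test compound wells and 100% = reference inhibitor wells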
# MITF inh – MITF inhibitors, primary screen, biochemical, AlphaScreen, human; AlphaScreen MITF homodimerization, bead proximity signal; inhibition, % at 2.6 µM; 0.91% of 650,000 active; AID 1259374, 2018; in the data active = inhibition above about 50%;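 also: 0% = vehicle wells with protein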
# GPR151 activ – activators of human GPR151, primary screen, cell-based, PathHunter beta-arrestin, luminescence | G-protein coupled receptor 151 (Homo sapiens), Q8TDV0 | PathHunter beta-arrestin GPR151 cells | activation, % at 11.2 µM | 1% of 650,000 active; in the data active = activation above about 4.9%;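 also: 0% = median of compound wells and 100% = cells with positive control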
# FBW7 activator – FBW7 E3 ligase activators, primary screen, biochemical, AlphaScreen, human. AlphaScreen FBW7–phospho-cyclin E peptide binding, activator screen. normalized activity (activation), % at 26.1 µM. 0.13% of 650,000 active. AID 1259310, 2017; in the data active = normalized activity above about 1.9%;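 also: purified mutant Fbw7 with reduced substrate affinity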
# Target sequence (Q969H0 whole entry, looked up): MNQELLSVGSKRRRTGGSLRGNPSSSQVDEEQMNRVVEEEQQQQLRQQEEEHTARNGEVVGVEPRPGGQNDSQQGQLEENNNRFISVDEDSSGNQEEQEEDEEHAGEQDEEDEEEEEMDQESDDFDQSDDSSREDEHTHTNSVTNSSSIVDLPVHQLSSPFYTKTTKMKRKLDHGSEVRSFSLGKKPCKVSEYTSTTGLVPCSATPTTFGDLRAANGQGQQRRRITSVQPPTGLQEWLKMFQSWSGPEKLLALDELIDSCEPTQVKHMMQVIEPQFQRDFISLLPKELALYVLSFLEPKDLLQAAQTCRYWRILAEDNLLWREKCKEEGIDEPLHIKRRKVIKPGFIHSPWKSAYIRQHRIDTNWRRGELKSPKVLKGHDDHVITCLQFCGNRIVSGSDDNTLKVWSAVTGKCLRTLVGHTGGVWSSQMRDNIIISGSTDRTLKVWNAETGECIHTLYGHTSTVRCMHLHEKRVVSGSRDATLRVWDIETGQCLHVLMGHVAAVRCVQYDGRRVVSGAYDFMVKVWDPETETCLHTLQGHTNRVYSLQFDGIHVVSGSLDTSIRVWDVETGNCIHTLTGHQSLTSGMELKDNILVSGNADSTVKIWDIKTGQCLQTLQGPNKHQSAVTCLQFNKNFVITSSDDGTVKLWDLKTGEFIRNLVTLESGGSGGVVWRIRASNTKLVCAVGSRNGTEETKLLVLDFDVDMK
# * marks the source's active call; other numbers are inactive results.
SMILES,TEAD-YAP inh,MITF inh,GPR151 activ,FBW7 activator
CC(=O)C1=C(c2ccc(C(C)(C)C)cc2)N(C(C)=O)n2c(C)nnc2S1,39*,1,-1,0
CCN(CCN(C)C)Cc1c(F)cccc1F,4,11,5,0
Cc1ccc(-n2ncc3c(Oc4ccc(F)cc4)ncnc32)cc1,58*,-1,0,0
COc1cccc(OC)c1OCCCOc1ccccc1C=O,-3,12,-1,0
CCOC(=O)c1c(N)sc(C(=O)OC)c1CC(=O)OC,7,0,2,0
COc1ccc(-c2cncc(-c3cc(NCCCO)nc(-c4ccccc4)n3)c2)cc1,10,3,2,0
Nc1nnc(CC(=O)N2CCCCC2)s1,5,12,-1,2.1*
Cc1ccc(-c2cccc3cnc(Nc4cccc(C(=O)NC5CC5)c4)nc23)cn1,33*,30,1,0
Cc1ccc(N/C(=N/S(=O)(=O)c2cccs2)c2ccccc2)cc1F,40*,-7,1,0
CCOC(=O)C1CCN(c2ccc([N+](=O)[O-])cc2C(=O)Nc2cc(OC)cc3cccnc23)CC1,-12,16,-1,2.1*
CC(c1ccccc1)N1COc2c(cc(Cl)c3cccnc23)C1 (stereo not given),48*,64*,2,-1
COc1cc(NC(=O)c2csc(-c3cccc(C(C)=O)c3)n2)cc(OC)c1OC,30,13,-1,0
Cc1ccc(C(=O)COC(=O)c2ccccc2[N+](=O)[O-])cc1,90*,-11,-6,1
O=C(CN1C(=O)C2CCCN2C(=O)c2ccccc21)Nc1ccc(F)cc1 (stereo not given),3,1,-1,0
CC(=O)c1ccc(Sc2nnnn2-c2ccccc2)c([N+](=O)[O-])c1,33*,4,-2,0
CCOC(=O)c1cccc(Nc2nc(-c3ccccc3Cl)nc3ccccc23)c1,11,2,0,0
CCOc1ccc(Nc2nc(-c3c(C)nc4ccccn34)cs2)cc1,70*,3,0,1
C[C@@H]1CC[C@H]2[C@@H](C)C(O)O[C@@H]3OC4(C)CC[C@@H]1[C@]32OO4 (stereo not given in full),88*,25,0,0
CCCC(C(=O)NC(C)(C)C)N(Cc1ccco1)C(=O)Cn1nnc(-c2ccc(C)o2)n1 (stereo not given),7,13,-1,0
CC1CCC(NC(=O)C2C3C=CC(C3)C2c2nc3ccccc3c(=O)[nH]2)CC1 (stereo not given),-7,16,-1,0
COC(=O)c1cc(NC(=O)C23CCC(C)(C(=O)C2=O)C3(C)C)cc(C(=O)OC)c1 (stereo not given),3,59*,2,0
COCCNC(=O)c1ccc2c(c1)CC(c1nc3ccc(-c4ccnc(N)n4)cc3[nH]1)CO2 (stereo not given),-8,13,0,0
Cc1cc(C)c(C#N)c(SCC(=O)Nc2ccccn2)n1,86*,9,-1,0
C/C(=N\NC(=O)c1ccccn1)c1cccs1,65*,12,-6,0
CCOC(=O)c1[nH]c(C)c(C(=O)c2cc(F)ccc2F)c1C,45*,4,1,0
SMILES,TEAD-YAP inh,MITF inh,GPR151 activ,FBW7 activator
Cc1cc(C(=O)CSc2ncccn2)c(C)n1Cc1ccc2c(c1)OCO2,-36,-7,1,0
CC1=C(C(=O)Nc2ccc(F)cc2)C(c2ccc(Br)cc2)NC(=O)N1 (stereo not given),-4,1,-1,0
O=C(Nc1nnc(-c2ccc3c(c2)OCCO3)o1)c1ccccc1Br,68*,21,-1,0
CCCNc1ncnc2c1nc(NCCCN1CCCC1=O)n2C(C)C,-19,9,-2,0
Cc1nc(C)c(C(=O)c2coc3ccc(O)cc23)o1,-28,11,0,0
COCCNc1ccc2ncc(-c3ccc(F)cc3)n2n1,14,-9,0,0
CCN(CC)C(=O)C1CCCN(c2nc(NCCOc3ccccc3)c3ncn(-c4ccsc4)c3n2)C1 (stereo not given),20,6,1,0
COc1ccc(/C=C/C(=O)N2CCc3ccccc32)cc1,74*,8,-7,0
Cc1ncn(-c2ccc(Nc3ncc4cccc(-c5ccn(C)n5)c4n3)cc2)n1,62*,38,-1,1
